Key:
[1] = system: Botulinum neurotoxin type F light chain protease (Clostridium botulinum); assay: Botulinum neurotoxin type F light chain protease inhibition, multiplex microsphere flow cytometry, validation set (AID 588459); settings: multiplex microsphere protease substrate cleavage assay, at 10 µM, hits give high values
[2] = biological target: Botulinum neurotoxin type A (Clostridium botulinum) (UniProt P0DPI0); assay: BoNT/A light chain protease inhibitors, biochemical, multiplex microsphere flow cytometry, validation set (AID 588460); settings: at 10 µM, hits give high values
[3] = biological target: Lethal factor (Bacillus anthracis) (UniProt P15917); assay: Lethal factor protease inhibitors, Bacillus anthracis, multiplex microsphere cleavage assay, validation set (AID 588461); settings: flow cytometry, at 10 µM, hits give high values

Measured: inhibition

CCN(CCCCCN(C)C)Cc1cc2ccccc2o1
inactive: [1] 4.7% | [2] -1.1% | [3] 8.8%

CC(C)CN1CC(C(=O)O)CC1=O (configuration not stated)
inactive: [1] 3.8% | [2] -1.3% | [3] 1.5%

CCCC1O[C@@H]2C[C@H]3[C@@H]4CCC5=CC(=O)C=C[C@]5(C)[C@H]4[C@@H](O)C[C@]3(C)[C@]2(C(=O)CO)O1 (some centres not stated)
inactive: [1] 6.3% | [2] 3.4% | [3] 3.4%

CNC[C@H](O)c1ccc(O)c(O)c1
inactive: [1] -2.9% | [2] -0.9% | [3] -4.8%

O=C(/C=C/c1ccc(F)cc1)N1CC[C@@]2(O)CCCC[C@H]2C1
inactive: [1] -2.9% | [2] -2.2% | [3] 5.2%

CCC1CCc2c(sc(NC(=O)c3cccnc3)c2C(N)=O)C1 (configuration not stated)
inactive: [1] -4.8% | [2] -2.3% | [3] -6.2%

CC(=O)CSc1ncnc2c1cnn2-c1ccccc1
inactive: [1] 2.3% | [2] 0.8% | [3] -1.6%

CN(Cc1ccccc1)CC(O)COc1ccc(CNCc2cccnc2)cc1 (configuration not stated)
inactive: [1] -3.8% | [2] 0.2% | [3] -5.3%

CC(C)NCC(O)COc1ccc(CCOCC2CC2)cc1 (configuration not stated)
inactive: [1] -0.9% | [2] -3.6% | [3] 1.3%

N/C(Cc1ccc(Cl)cc1Cl)=N\OC(=O)c1ccc(Br)o1
inactive: [1] -0.8% | [2] -2.5% | [3] -7.4%

CCN(CC)c1ccc([C@H]2[C@@H]3CCCC[C@]3(O)CCN2CC(=O)NCc2ccco2)cc1
inactive: [1] -1.2% | [2] 0.9% | [3] -7.7%

CC(=O)OCC(=O)[C@@]1(O)CC[C@H]2[C@@H]3CCC4=CC(=O)C=C[C@]4(C)[C@H]3[C@@H](O)C[C@@]21C
inactive: [1] -5.9% | [2] -1.8% | [3] -2.4%

O=C1ON=C(c2ccc(Cl)cc2)/C1=C/c1ccc(O)cc1
inactive: [1] -0.3% | [2] -2.3% | [3] -7.8%

COc1ccc(CNCCC(c2ccc(F)cc2)c2ccc(OC(C)C)cc2)cc1OC (configuration not stated)
inactive: [1] -0.6% | [2] -2% | [3] 8.2%

C#CCOc1ccc2c(C)cc(=O)oc2c1
inactive: [1] -2.9% | [2] -2.2% | [3] 4.6%

CC(C)(C)N(Cc1ccccc1)C(=O)c1ccc(Br)o1
inactive: [1] -1.1% | [2] 0.8% | [3] 11.8%

CCc1cc(=O)oc2cc(C)c(CN3CCCC(C)C3)c(O)c12 (configuration not stated)
inactive: [1] 3.9% | [2] -0.1% | [3] -3.1%

COc1cc2c(cc1OC)C(C)=NC1(CCCCC1)C2
inactive: [1] 9.8% | [2] 4.8% | [3] -0.4%

CN(C)CC/C=C1\c2ccccc2Sc2ccc(Cl)cc21
inactive: [1] -9.1% | [2] -1.1% | [3] 2.3%

Cn1c2c(c(=O)[nH]c1=O)C(c1ccc(O)cc1)C1=C(N2)c2ccccc2C1=O (configuration not stated)
inactive: [1] -0.8% | [2] -0.5% | [3] 3.1%

COc1ccc(CCN2C(=O)CSC2c2ccc(OC)c(OC)c2)cc1OC (configuration not stated)
inactive: [1] -3.4% | [2] 0.4% | [3] 6.7%

CCc1nc(N)nc(N)c1-c1ccc(Cl)cc1
inactive: [1] 0.4% | [2] -0.6% | [3] -2.6%

CCOC(=O)C1=C(N)Oc2c(c(=O)[nH]c3ccccc23)C1c1ccccc1 (configuration not stated)
inactive: [1] 0.4% | [2] 1.1% | [3] -1.6%

CC(C)(Oc1ccc(CCNC(=O)c2ccc(Cl)cc2)cc1)C(=O)O
inactive: [1] -1.2% | [2] 0.1% | [3] 8.7%

CCOc1ccc2nc(S(N)(=O)=O)sc2c1
inactive: [1] 2% | [2] 0% | [3] 8.4%

Cc1ccc2c(c1)C1CN(C)CCC1N2S(=O)(=O)c1ccc(Oc2ccc([N+](=O)[O-])cc2)cc1 (configuration not stated)
inactive: [1] 2.6% | [2] 0.4% | [3] 8.4%

Cc1cc(/C=N/O)c(C)n1-c1ccc(Br)cc1
inactive: [1] 1.9% | [2] 1.1% | [3] 0.9%

COc1ccc2[nH]c(=O)c(CNC3CCCCC3)cc2c1
inactive: [1] -1.7% | [2] 0.9% | [3] -0.1%

Cc1ccc(N2C(=O)c3ccccc3C2=O)cc1C
inactive: [1] -0.3% | [2] 0.5% | [3] -0.8%

Source: PubChem BioAssay
